Compound activity as filed in PubChem BioAssay.
Most compounds without a hit are left out; they make up all but 3.5% or so of the library.
GPR151 ag: activates the human receptor GPR151. activation, % at 11.2 µM. PathHunter beta-arrestin GPR151 cells, luminescence. AID 1508602. hit rate 1% among 650,000. Q8TDV0; in the data active = activation above about 4.9%;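 also: 0% = median of compound wells and 100% = cells with positive control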
FBW7 act: human FBW7 E3 ligase activation, primary screen | Q969H0 | normalized activity (activation), % at 26.1 µM | AlphaScreen FBW7–phospho-cyclin E peptide binding, activator screen | hit rate 0.13% among 650,000; in the data active = normalized activity above about 1.9%;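 also: purified mutant Fbw7 with reduced substrate affinity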
TEAD-YAP inh: TEAD-YAP interaction inhibition | hit rate 1.4% among 640,000 | HEK-TIYL cells, TEAD-Gal4/YAP UAS-luciferase luminescence | AID 1259422 | inhibition, % at 9.12 µM; in the data active = inhibition above about 32%;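 also: 0% = median of test compound wells and 100% = reference inhibitor wells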
MITF primary: human MITF inhibition, primary screen; O75030; AlphaScreen MITF homodimerization, bead proximity signal; inhibition, % at 2.6 µM; hit rate 0.91% among 650,000; AID 1259374; in the data active = inhibition above about 50%;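 also: 0% = vehicle wells with protein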
GPR151 conf act: confirmation of human GPR151 activators; shares compounds with GPR151 ag; GPR151 PathHunter beta-arrestin cells, luminescence, 90 min; % of EA-reagent control over plate median; activation, % at 11.2 µM; 6,700 tested, under 10 active; AID 1508609;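 active = mean percent activation across replicates above the confirmation screen cutoff of 4.91%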
GPR119 counter: GPR119 activation, counter-screen for GPR151 activators; shares compounds with GPR151 ag; GPR119 PathHunter beta-arrestin cells, luminescence, 90 min; 0 = compound-well median, 100 = enzyme-acceptor control; activation, % at 11.2 µM; hit rate 0.3% among 6,700; AID 1508611;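 active = mean percent activation in the counterscreen above 29.09%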;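 also: counterscreen on off-target GPR119 to flag nonselective hits from the GPR151 activator screen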
Target sequence (Q8TDV5 whole entry, looked up): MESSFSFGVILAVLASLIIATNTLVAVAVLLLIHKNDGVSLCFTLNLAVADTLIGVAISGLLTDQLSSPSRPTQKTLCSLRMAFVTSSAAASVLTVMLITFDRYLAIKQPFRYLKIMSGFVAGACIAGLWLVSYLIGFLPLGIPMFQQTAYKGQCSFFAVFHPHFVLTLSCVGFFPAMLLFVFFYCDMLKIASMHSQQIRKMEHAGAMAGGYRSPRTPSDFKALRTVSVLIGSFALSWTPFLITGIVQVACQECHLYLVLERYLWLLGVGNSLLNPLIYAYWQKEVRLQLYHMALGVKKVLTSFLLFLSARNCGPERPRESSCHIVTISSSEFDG
Starred values were filed as active, the others as inactive; x = no result given.

SMILES | GPR151 ag | FBW7 act | TEAD-YAP inh | MITF primary | GPR151 conf act | GPR119 counter
O=C(CN1C(=O)COc2ccc(Cl)cc21)NC1CCCCCC1 | -0.4 | 0.1 | -4.4 | 7.5 | x | x
COc1ccc(-c2cncc(-c3cc(N4CCN(CCO)CC4)nc(C)n3)c2)cc1 | 7.1* | -0.2 | 5.5 | 1.6 | -1.4 | -8.6
Cc1ccc(C(=O)Nc2ccc(NC(=O)c3ccccc3N)cc2)cc1 | 5.3* | 1.2 | -8.0 | -0.9 | 1.4 | 12.2
O=C(CCC1CCCCC1)NNC(=O)c1cnccn1 | 6.5* | -0.2 | -2.6 | 7.1 | -0.4 | -1.1
CCCCn1c2ccccc2c2nc3cc(OC)c(OC)cc3nc21 | -0.7 | 1.7 | 3.3 | -5.2 | x | x
CCc1ccc2[nH]c(=O)c(CN(Cc3ccc4c(c3)OCO4)C(C)=O)cc2c1 | -0.3 | -0.1 | 6.5 | -7.1 | x | x
Oc1ccc(N=Cc2sc3ccccc3c2O)cc1 | 2.2 | -0.5 | 20.1 | 6.8 | x | x
Cc1ccc(OCCCCn2cnc3ccccc3c2=O)cc1 | 5.5* | 0.1 | 2.4 | 9.8 | -0.2 | -4.0
COc1ccc(C2=NN(C(=O)CSc3nnc(CNC(=O)c4cccs4)n3-c3cccc(C)c3C)C(c3ccc(C)cc3)C2)cc1 (stereo unspecified) | 0.0 | 0.1 | 6.2 | 3.5 | x | x
Cc1c(C(=O)c2ccc(Cl)cc2)oc2cc(NC(=O)c3cccnc3)ccc12 | 1.1 | 0.0 | 0.4 | 7.0 | x | x
CN1CCCc2cc(CN3CCC4(CC3)CC4C(=O)Nc3ccc4c(c3)OCO4)ccc21 (stereo unspecified) | 4.9* | -0.1 | -1.4 | -2.5 | 0.3 | -6.4
O=C(CN1CCC(O)CC1)N1c2ccccc2Sc2ccc(C(F)(F)F)cc21 | 8.4* | 0.0 | -16.4 | -3.3 | -0.6 | -7.6
Cc1ccccc1OCC(=O)NNC(=O)c1ccco1 | 2.6 | 0.1 | -4.7 | 12.0 | x | x
COc1cc(/C=N/NC(=O)c2ccc(N(C)S(=O)(=O)c3ccccc3)cc2)ccc1O | 9.3* | -0.1 | -8.6 | 5.3 | 0.6 | -2.9
COc1cc2nc(Nc3nc4ccccc4n3C)nc(NCCCN3CCCC3=O)c2cc1OC | -2.3 | -0.1 | -5.6 | 0.2 | x | x
COc1cccc(CC(=O)N2CCc3nnc(CNC(=O)CCc4cccnc4)n3CC2)c1 | 5.7* | -0.1 | -2.5 | 2.5 | 0.1 | 4.8
O=C(c1nc2sccn2c1CNCCc1ccncc1)N1CCCCCCC1 | -0.4 | 0.1 | 3.3 | -13.3 | x | x
CCn1cc(CCC(=O)NC(C)C)c2ccccc21 | 5.6* | 0.4 | -0.8 | 3.1 | 0.4 | 8.5
CC(=O)c1ccc(OCCCCN2CCCC2)cc1 | 2.4 | -0.2 | -6.3 | 18.8 | x | x
O=C(O)C1CCC(CN(Cc2cccc(Br)c2)C(=S)Nc2ccccc2F)CC1 (stereo unspecified) | 0.0 | 0.1 | 10.7 | 7.1 | x | x
CC1CCN(C(=O)C2=CC(c3cccs3)=NS(=O)(=O)N2C)CC1 | 5.4* | -0.2 | 4.8 | -6.1 | -0.9 | -12.8
COCCNC(=O)CN1C(=O)COc2ccc(Cl)cc21 | 7.8* | -0.1 | -0.7 | 4.9 | -0.2 | 3.6
COc1ccccc1CNC(=O)c1noc2c1COc1ccc(C)cc1-2 | -1.1 | 0.4 | 7.7 | 4.6 | x | x
C/C(=N\NC(=O)c1cc(C(C)C)[nH]n1)c1ccncc1 | 3.0 | 0.1 | -21.1 | 2.2 | x | x
O=C(NCCC1=CCCCC1)c1cccnc1SCc1ccccc1F | 5.4* | -0.1 | -6.2 | 2.0 | -0.3 | -4.2
SMILES | GPR151 ag | FBW7 act | TEAD-YAP inh | MITF primary | GPR151 conf act | GPR119 counter
Cc1ncn(-c2ccc(Nc3ncc4cccc(-c5ccccc5)c4n3)cc2)n1 | 0.5 | -0.6 | 9.2 | 5.5 | x | x
CCOC(=O)C1CCN(c2c(NCCN3CCOCC3)c(=O)c2=O)CC1 | 6.3* | 0.3 | 0.7 | 10.3 | -0.5 | -17.6
Cn1c(SCC(=O)Nc2ccc(Br)cc2)nnc1-c1ccc(N)cc1 | 5.3* | -0.2 | 16.9 | 2.8 | 0.9 | 8.0
CC1=CC(C)C2COC(c3ccccc3O)C1C2 (stereo unspecified) | 5.3* | -0.2 | 2.5 | -1.3 | -0.2 | -4.8
N#CC1=C(SCC(=O)Nc2ccccc2)NC(=O)CC1c1ccc(O)cc1 (stereo unspecified) | 1.3 | 0.8 | 31.3 | 19.4 | x | x
CCOC(=O)C1=C(c2ccccc2)NC(=O)NC1c1cc(OC)ccc1Br (stereo unspecified) | -1.8 | 0.1 | -4.4 | 1.7 | x | x
O=C(CN1C(=O)C2C3CCC(C3)C2C1=O)Nc1ccc(-n2cnnn2)cc1 (stereo unspecified) | 5.1* | -0.2 | 1.2 | 4.5 | 0.8 | 6.2
COc1ccc(-c2ncc(C(=O)NCCN(C(C)C)C(C)C)s2)cc1 | 7.8* | 0.1 | 3.6 | 14.0 | -0.4 | -6.4
CC1CCCC(NCc2c(C(=O)O)n(Cc3ccccc3F)c3ccccc23)C1C (stereo unspecified) | 12.8* | 0.1 | 2.1 | 3.4 | -0.6 | -9.7
CCOC(=O)C1CCCN(C(=O)/C(C)=C\c2ccccc2)C1 (stereo unspecified) | 5.3* | 0.3 | -1.5 | 2.1 | -0.5 | -7.0
COc1ccc(NC(=O)N(CCCO)Cc2cc3cccc(C)c3[nH]c2=O)cc1 | -0.4 | 0.1 | -3.4 | 4.0 | x | x
O=C(Cc1cccs1)Nc1nnc(SCc2ccccc2)s1 | 5.1* | 0.1 | -5.3 | -3.3 | 1.5 | -0.1
OCCC1CN(Cc2cccc(F)c2F)CCN1C1CCCC1 (stereo unspecified) | -1.8 | 0.0 | 3.8 | 2.4 | x | x
O=C(O)c1cccc2c1NC(c1ccccc1)C1CC=CC21 (stereo unspecified) | 0.8 | -0.1 | 2.1 | 25.8 | x | x
Cc1ccc(-c2nnc3ccc(SCC(=O)NCC4CCCO4)nn23)cc1 (stereo unspecified) | 0.3 | -0.2 | -6.1 | 0.1 | x | x
COC(=O)[C@@H]1CCCN1Cc1c(C(=O)N2CCOCC2)nc2c(C)cccn12 | -1.1 | -0.2 | 3.3 | -11.3 | x | x
Cc1ccc(Oc2ccc(NC(=O)c3ccccc3F)cc2)cc1 | 0.6 | 0.2 | 4.8 | 8.1 | x | x
CCOC(=O)C1=C(C)NC2=C(C(=O)C(C(=O)OCC)C(c3ccccc3OC)C2)C1c1cc(OC)ccc1OC (stereo unspecified) | -2.4 | 0.1 | 10.1 | 3.9 | x | x
CCOc1ccccc1NC(=O)c1cc(S(=O)(=O)NCCc2ccccc2)ccc1F | 5.0* | 0.1 | -2.6 | 11.3 | -0.5 | -15.2
Cc1c(Cl)cccc1S(=O)(=O)N1CCC(n2nnc3ccccc32)CC1 | -0.2 | 0.0 | -0.3 | 14.4 | x | x
CCCN(CCC)C(=O)Cc1ccc(Br)cc1 | 8.4* | 0.6 | -1.2 | 23.7 | -0.5 | 5.1
Cc1ccc(S(=O)(=O)N2CCN(S(C)(=O)=O)C2)cc1[N+](=O)[O-] | 1.5 | 0.0 | -1.9 | 3.5 | x | x
O=c1oc2ccccc2cc1-c1nnc(-c2ccncc2)o1 | -1.5 | -0.1 | -12.8 | -15.1 | x | x
CCc1c(C)nc2cc(-c3cccs3)nn2c1N1CCC(O)CC1 | 6.2* | 0.4 | 1.4 | 17.4 | 1.6 | 9.1
CC(=O)c1cccc(NC(=O)Cc2noc3ccccc23)c1 | -0.7 | 1.6 | -18.9 | 1.4 | x | x
Cc1ccccc1OCc1n[nH]c(=S)n1C | 7.2* | -0.1 | 4.7 | -5.8 | -0.3 | -0.8
O=C(Cn1cnc2scc(-c3ccccc3)c2c1=O)Nc1ccc(F)c(Cl)c1 | 2.2 | 0.1 | 10.6 | 0.9 | x | x
